# Laboratory results taken from PubChem BioAssay (NCATS).
# Inconclusive results are not listed. Where a call stands in place of a potency, no number is given. The source made the active and inactive calls. Unless noted, calls follow the shape of the dose curve; as a rule, active = well fitted curve in the direction sought with a large enough effect; inconclusive = small, poorly fitted or top-dose-only effect, or another doubt; inactive = no such curve, though single readings can be large; an effect the other way counts as inactive or inconclusive.
# Assays:
# [1] = HepG2 viability counterscreen (readout 2: ATP content) against the NCATS DSHEA and TCM libraries (AID 1794840);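 also: HepG2 cells exposed to substances for about 24 h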
# Procedure, shortened: (§1)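 Cytotoxicity was assessed in HepG2 cells plated at 1,000 cells/well and exposed for about 24 hours to a concentration series. Protease activity and ATP content were measured sequentially in each well.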
# [2] = HepG2 viability counterscreen (readout 1: protease activity) against the NCATS DSHEA and TCM libraries (AID 1794841);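 also: cells exposed to compounds for about 24 h before the protease read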
# Procedure, shortened: as §1
# [3] = target: Glutathione peroxidase 1 (Homo sapiens) (UniProt P07203); assay: Primary qHTS Assay for Inhibitors of Recombinant Selenoprotein Glutathione Peroxidase 1 (GPX1) (AID 1845191); also: nearly all actives have a fitted effect of over 65% in size; also: potency is read from the fitted curve at half-maximal effect
# Procedure, shortened: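 GR-coupled assay: compounds preincubated 30 min at room temperature with GPX1, then reaction started with CHP; final 10 nM GPX1, 1 mM GSH, 0.5 mM CHP, 0.5 mM NADPH, 100 nM GR, 0.01% BSA, pH 7.5 Tris buffer. NADPH fluorescence (340/450 nm) read at 0 and 15 min.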
# [4] = target: Phospholipid hydroperoxide glutathione peroxidase GPX4 (Homo sapiens) (UniProt P36969); assay: Primary qHTS Assay for Inhibitors of Recombinant Selenoprotein Glutathione Peroxidase 4 (GPX4) (AID 1845192); also: nearly all actives have a fitted effect of over 65% in size; also: potency is read from the fitted curve at half-maximal effect
# Procedure, shortened: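 GR-coupled assay: recombinant GPX4 preincubated 30 min with compound at room temperature; final 200 nM GPX4, 1 mM GSH, 0.5 mM cumene hydroperoxide, 0.5 mM NADPH, 100 nM GR, 0.01% BSA, pH 7.5 Tris. NADPH fluorescence (340/450 nm) read at 0 and 15 min.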
# [5] = target: Catechol O-methyltransferase (Homo sapiens) (UniProt P21964); assay: Confirmatory Screen for Target Class Profiling of Small Molecule Inhibitors of Methyltransferases (AID 1745852); settings: MTase-Glo luminescence, SAH detection, recombinant enzyme; measured here: COMT max response; stronger effect = lower value
# [6] = target: Guanidinoacetate N-methyltransferase (Homo sapiens) (UniProt Q14353); assay: as above; settings: activity change, negative = inhibition: at 57.3 µM (top of the series) unless noted
# [7] = target: Nicotinamide N-methyltransferase (Homo sapiens) (UniProt P40261); assay: as above; settings: MTase-Glo luminescence, SAH detection, recombinant enzyme; measured here: NNMT max response; stronger effect = lower value
# [8] = target: Phenylethanolamine N-methyltransferase (Homo sapiens) (UniProt P11086); assay: as above; settings: MTase-Glo luminescence, SAH detection, recombinant enzyme; measured here: PNMT max response; stronger effect = lower value
# [9] = target: Luciferin 4-monooxygenase (Photinus pyralis) (UniProt P08659); assay: Primary firefly luciferase (FLuc) qHTS assay for identification of artifact compounds. (AID 1845220); also: nearly all actives have a fitted effect of over 60% in size
# Procedure, shortened: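 D-luciferin and ATP (10 uM each, final) in Tris acetate buffer pH 7.6 were incubated with compounds for 15 min at room temperature. The reaction was started with 10 nM Photinus pyralis luciferase and luminescence read after 5 min. Percent inhibition was fitted to a 4-parameter Hill equation.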
# [10] = Primary fluorescence-based thiol-reactive (MSTI) qHTS assay for identification of artifact compounds. (AID 1845221);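 also: thiol-reactive compounds lower the probe fluorescence signal; nearly all actives have a fitted effect of over 65% in size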
# Procedure, shortened: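 MSTI probe at 4 uM final in 2% DMSO/PBS pH 7.4; compounds, 1 h at room temperature in dark. Fluorescence Ex/Em 525/598 nm, normalised to Acetyl-MSTI and MSTI, fitted to 4-parameter Hill.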
# [11] = test system: Nanoluciferase (engineered Oplophorus gracilirostris luciferase); assay: Primary Nanoluciferase (NLuc) qHTS assay for identification of artifact compounds. (AID 1845222); also: potency is read from the fitted curve at half-maximal effect
# Procedure, shortened: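 Diluted conditioned medium from NLuc-expressing S16 cells treated with compounds for 15 min at room temperature, then Nano-Glo substrate added; luminescence read after 5 min. Percent inhibition versus no-enzyme and DMSO controls fitted to 4-parameter Hill equation.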
# [12] = NCATS anti-infectives library activity on HEK293 viability as a counter-qHTS vs the C. elegans viability qHTS (AID 1745854);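 also: HEK293 cells exposed to compounds for 24 hr before the viability read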
# Procedure, shortened: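 Cytotoxicity in human HEK293 cells is measured by ATP-dependent CellTiter-Glo luminescence following a 24 hr incubation with titrated library compounds at 37C. Top final concentration is 41.7 uM.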
# [13] = NCATS anti-infectives library activity on the primary C. elegans qHTS viability assay (AID 1745855; calls by dose curve); settings: C. elegans worm area imaging, day 7; at 41.8 µM (top of the series)
# Procedure, shortened: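 Viability is taken from GFP fluorescence of PE254-GFP-FLuc C. elegans imaged by laser cytometry over 7 days. Ten L1 worms per well grow at 21 °C on TOP10 E. coli capsules with titrated compound; levamisole marks toxicity.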
# [14] = Viability counterscreen for antagonist of constitutive androstane receptor (CAR) against the NCATS DSHEA and TCM libraries (AID 1794837);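 also: compound exposure lasted 24 h before viability reading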
# Procedure, shortened: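 Fluorescence from CellTiter-Fluor reports live-cell protease activity in HepG2-CYP2B6-hCAR cells treated for 24 h with substances alongside 48 uM CITCO.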
# [15] = target: Nuclear receptor subfamily 1 group I member 3 (Homo sapiens) (UniProt Q14994); assay: Primary qHTS for agonist of constitutive androstane receptor (CAR) against the NCATS DSHEA and TCM libraries (AID 1794839);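 also: HepG2 cells expressing human CAR with a CYP2B6 reporter plus PK11195 antagonist; luciferase reporter luminescence read with ONE-Glo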
# Procedure, shortened: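 Cells stably carrying hCAR and a CYP2B6 reporter (HepG2 background) are seeded and allowed 5 h to adhere. Substances at multiple concentrations are added alongside 0.75 µM PK11195, and luciferase signal is measured after 24 h.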
# [16] = target: Metallo-beta-lactamase type 2 (Klebsiella pneumoniae) (UniProt C7C422); assay: qHTS to identify inhibitors of the New Delhi Metallo-beta-lactamase (NDM): assay validation screen against the NCATS LOPAC Collection (AID 1794843);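 also: nitrocefin turnover by NDM-1 measured as 485 nm absorbance at plateau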
# Procedure, shortened: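 NDM-1 at 2 nM final in 50 mM HEPES pH 7.0, 1 uM ZnSO4, 0.01% Tween20, preincubated with LOPAC compounds pinned in DMSO; 50 uM nitrocefin (stock) added. Hydrolysis read as absorbance at 485 nm in the plateau phase.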
# Catechol O-methyltransferase (Homo sapiens), sequence (P21964 whole entry, looked up): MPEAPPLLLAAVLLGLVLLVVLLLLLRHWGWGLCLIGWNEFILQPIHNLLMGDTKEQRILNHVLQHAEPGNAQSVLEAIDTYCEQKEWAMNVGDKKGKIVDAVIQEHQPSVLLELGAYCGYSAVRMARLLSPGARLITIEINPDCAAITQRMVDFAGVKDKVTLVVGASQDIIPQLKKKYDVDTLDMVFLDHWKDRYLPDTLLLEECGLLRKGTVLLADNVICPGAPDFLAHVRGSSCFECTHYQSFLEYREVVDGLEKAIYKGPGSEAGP
# Nicotinamide N-methyltransferase (Homo sapiens), sequence (P40261 whole entry, looked up): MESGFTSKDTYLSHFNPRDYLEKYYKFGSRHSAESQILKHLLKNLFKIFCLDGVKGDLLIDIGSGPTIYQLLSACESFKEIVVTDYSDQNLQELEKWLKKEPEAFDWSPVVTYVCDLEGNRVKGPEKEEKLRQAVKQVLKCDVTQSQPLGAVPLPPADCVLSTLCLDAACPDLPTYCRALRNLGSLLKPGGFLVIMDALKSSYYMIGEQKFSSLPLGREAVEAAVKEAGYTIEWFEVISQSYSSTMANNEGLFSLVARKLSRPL
# Phenylethanolamine N-methyltransferase (Homo sapiens), sequence (P11086 whole entry, looked up): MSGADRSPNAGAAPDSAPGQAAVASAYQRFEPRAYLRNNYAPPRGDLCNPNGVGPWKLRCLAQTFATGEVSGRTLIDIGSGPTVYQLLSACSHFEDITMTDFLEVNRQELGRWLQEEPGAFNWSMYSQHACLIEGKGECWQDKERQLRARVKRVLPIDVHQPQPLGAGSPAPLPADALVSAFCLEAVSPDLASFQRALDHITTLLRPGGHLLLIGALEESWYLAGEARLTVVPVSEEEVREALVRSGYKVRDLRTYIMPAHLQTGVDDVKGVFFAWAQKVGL
# Glutathione peroxidase 1 (Homo sapiens), sequence (P07203 whole entry, looked up): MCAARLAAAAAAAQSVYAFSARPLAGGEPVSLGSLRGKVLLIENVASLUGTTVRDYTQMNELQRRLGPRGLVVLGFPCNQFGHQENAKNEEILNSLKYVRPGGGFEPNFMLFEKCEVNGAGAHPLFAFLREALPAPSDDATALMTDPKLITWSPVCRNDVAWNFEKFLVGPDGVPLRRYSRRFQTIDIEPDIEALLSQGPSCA
# Phospholipid hydroperoxide glutathione peroxidase GPX4 (Homo sapiens), sequence (P36969 whole entry, looked up): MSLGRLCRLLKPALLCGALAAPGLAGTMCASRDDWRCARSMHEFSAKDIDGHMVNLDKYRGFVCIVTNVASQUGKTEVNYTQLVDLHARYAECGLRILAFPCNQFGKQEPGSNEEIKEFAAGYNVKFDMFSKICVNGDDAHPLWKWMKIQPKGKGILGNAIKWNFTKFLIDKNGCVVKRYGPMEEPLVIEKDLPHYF
# Nuclear receptor subfamily 1 group I member 3 (Homo sapiens), sequence (Q14994 whole entry, looked up): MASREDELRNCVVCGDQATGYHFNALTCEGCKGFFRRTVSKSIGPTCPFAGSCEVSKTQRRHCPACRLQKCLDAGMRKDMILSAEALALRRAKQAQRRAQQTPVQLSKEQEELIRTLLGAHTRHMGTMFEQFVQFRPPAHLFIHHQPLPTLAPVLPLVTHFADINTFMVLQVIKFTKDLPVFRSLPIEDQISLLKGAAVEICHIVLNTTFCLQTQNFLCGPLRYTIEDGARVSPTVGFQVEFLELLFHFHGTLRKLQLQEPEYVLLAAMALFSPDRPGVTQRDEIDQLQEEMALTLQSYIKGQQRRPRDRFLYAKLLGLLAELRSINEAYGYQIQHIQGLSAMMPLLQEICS
# Metallo-beta-lactamase type 2 (Klebsiella pneumoniae), sequence (C7C422 whole entry, looked up): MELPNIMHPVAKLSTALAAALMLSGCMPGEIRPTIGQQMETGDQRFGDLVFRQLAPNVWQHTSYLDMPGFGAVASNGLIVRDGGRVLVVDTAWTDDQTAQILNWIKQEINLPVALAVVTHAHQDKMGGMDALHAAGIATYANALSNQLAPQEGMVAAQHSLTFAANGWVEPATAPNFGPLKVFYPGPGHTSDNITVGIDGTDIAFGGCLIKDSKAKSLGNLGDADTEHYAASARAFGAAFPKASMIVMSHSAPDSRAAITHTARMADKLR
smiles,measurement,setting,value
CC1=CCC(C(C)(C)O)CC1 (stereo not given),outcome,[1],inactive
same,outcome,[2],inactive
same,Potency,[3],inactive
same,Potency,[4],inactive
C[C@@H]1O[C@@H](O[C@H]2[C@H](OC(=O)C34CCC(C)(C)CC3C3=CCC5C6(C)CC(O)C(O[C@@H]7O[C@H](CO)[C@@H](O)[C@H](O)[C@H]7O)C(C)(C(=O)O)C6CCC5(C)C3(CO)CC4)O[C@H](C)[C@H](O)[C@@H]2O)[C@H](O)[C@H](O)[C@H]1O[C@@H]1OC[C@@H](O)[C@H](O)[C@H]1O (stereo not given in full),activity,[5],-46%
same,"activity change, negative = inhibition",[6],-4.58% [at 19.1 µM]
same,activity,[7],-3.41%
same,activity,[8],-2.81%
same,Potency,[4],inactive
same,outcome,[9],inactive [at 11.6 µM]
same,"activity change, negative = thiol reactive",[10],89.3% [at 11.5 µM] (inactive)
same,"activity, negative = inhibition",[11],2.8% [at 11.6 µM] (inactive)
CC1(C)CC[C@]2(C(=O)O[C@@H]3O[C@H](CO)[C@@H](O)[C@H](O)[C@H]3O)CC[C@]3(C)C(=CCC4[C@@]5(C)C[C@@H](O)[C@H](O)[C@@](C)(CO)C5CC[C@]43C)C2C1 (stereo not given in full),activity,[5],-71.4%
same,"activity change, negative = inhibition",[6],-8.61% [at 19.1 µM]
same,activity,[7],-8.27%
same,activity,[8],-4.38%
same,Potency,[4],inactive
same,Potency,[9],inactive
same,Potency,[10],inactive
same,Potency,[11],inactive
CO/N=C(\C(=O)N[C@@H]1C(=O)N2C(C(=O)O)=C(CSc3cnns3)CS[C@H]12)c1csc(N)n1,Potency,[3],20.2 µM (active)
same,Potency,[4],15.8 µM (active)
CCOc1nc2cccc(C(=O)O)c2n1Cc1ccc(-c2ccccc2-c2noc(=O)[nH]2)cc1,outcome,[12],inactive
same,outcome,[13],inactive
same,Potency,[3],inactive
same,Potency,[4],inactive
same,Potency,[9],inactive
same,Potency,[10],inactive
same,Potency,[11],21.3 µM (active)
C[C@H](CCC(=O)O)[C@H]1CC[C@H]2[C@@H]3[C@H](O)C[C@@H]4C[C@H](O)CC[C@]4(C)[C@H]3CC[C@]12C,Potency,[3],inactive
CC[C@@H](C(=O)[C@@H](C)[C@@H](O)[C@H](C)CCc1ccc(C)c(O)c1C(=O)O)[C@H]1O[C@](CC)([C@H]2CC[C@](O)(CC)[C@H](C)O2)C[C@@H]1C,Potency,[3],inactive
same,Potency,[4],4.47 µM (active)
COC(=O)C1=CO[C@@H](O[C@@H]2O[C@H](CO)[C@@H](O)[C@H](O)[C@H]2O)[C@@H]2[C@@H](C)[C@@H](O)C[C@H]12,outcome,[12],inactive
same,Potency,[3],inactive
same,Potency,[4],inactive
same,Potency,[9],inactive
same,Potency,[11],inactive
CCCCCCCC(=O)O,outcome,[14],inactive
same,outcome,[15],inactive
same,outcome,[1],inactive
same,outcome,[2],inactive
same,Potency,[3],inactive
same,Potency,[4],inactive
Cc1c(C)c2c(c(C)c1O)CC[C@@](C)(CCC[C@H](C)CCC[C@H](C)CCCC(C)C)O2,outcome,[1],inactive
same,outcome,[2],inactive
COCC(=O)Nc1cc(Sc2ccccc2)ccc1N=C(NC(=O)OC)NC(=O)OC,Potency,[3],inactive
CN1Cc2c(N)cccc2C(c2ccccc2)C1 (stereo not given),outcome,[16],inactive
same,Potency,[3],inactive
same,Potency,[4],inactive
CCN(CC)Cc1cc(Nc2ccnc3cc(Cl)ccc23)ccc1O,outcome,[12],inactive
same,Potency,[3],inactive
same,Potency,[4],inactive
COC(=O)C1=CO[C@@H](O[C@@H]2O[C@H](COC(=O)/C=C/c3cc(OC)c(O)c(OC)c3)[C@@H](O)[C@H](O)[C@H]2O)[C@@H]2C(CO)=CC[C@H]12,activity,[5],-58.2%
same,"activity change, negative = inhibition",[6],-6.4% [at 19.1 µM]
same,activity,[7],-2.91%
same,activity,[8],-3.37%
same,Potency,[3],inactive
same,Potency,[4],inactive
same,Potency,[9],inactive
same,Potency,[11],inactive
